# Measurements reported in PubChem BioAssay (EPA / NIEHS).
# Where “and” joins values, the source holds several entries; their conditions need not be identical. Equal values may be shown once. Calls of active or inactive are those of the source. The calls were made as follows: active = hit-call score of the fitted dose curve at least 0.9, where 1 is the maximum; inactive = score below 0.9.
# Read-out: Lipoprotein lipase (LPL), LPL (gene 4023)
# Test: LTEA_HepaRG_LPL: Life Technologies and Expression Analysis (LTEA) Assay for Lipoprotein lipase (LPL) using HepaRG (AID 2283515)
# Settings: mRNA level, 48 h; actives raise or lower the signal
# Procedure: LTEA_HepaRG is a cell based, multiplexed-readout assay that uses HepaRG, a human liver cell line, with measurements taken at 48 hours after chemical dosing on a 96-well plate.LTEA_HepaRG_LPL is one of 102 assay component(s) measured in the LTEA HepaRG cell culture assay. It is a marker of Steatosis.Data from the assay component LTEA_HepaRG_LPL was analyzed into 1 endpoint. This assay endpoint, LTEA_HepaRG_LPL, was analyzed with bidirectional fitting relative to DMSO as the negative control and baseline of activity. Using a type of inducible reporter, measures of mRNA induction for gain or loss-of-signal activity can be used to understand regulation of transcription factor activity. To generalize the intended target to other relatable targets, this assay endpoint is annotated to the esterase intended target family, where the subfamily is lipase.
# A total of 1060 chemcials from the ToxCast library were tested in eight-point concentration-response experiments. Cell culture and cytotoxicity assays were conducted at Thermo Fisher Scientific's Custom Services facility (Madison, WI). A single lot of human HepaRG cells (Thermo Fisher Scientific, Frederick, MD) was used for the cell culture experiments. 96-well format collagen type I coated plates of human HepaRG cells were prepared using established methods. Briefly, cryopreserved HepaRG cells were thawed, plated at a density of approximately 100,000 cells/well in HepaRG Thaw, Plate, and General Purpose media (HPRG770, Thermo Fisher Scientific), and incubated for 48 hours. 0.5% DMSO was selected as vehicle control to balance the requisite need of DMSO in HepaRG cultures to maintain differentiation (for example, baseline metabolism, proportions of hepatocytes vs. cholangiocytes), while enabling further hepatic receptor pathway activation (for example, PXR and CAR) in response to chemical exposure. 48 hours after plating, the culture medium was replaced with HepaRG Serum-Free Incudtion Media. Cells were exposed to each test chemical in duplicate and maintained in CO2 incubators for another 48 hours. Chemical plates were thawed to room temperature and 200x concentrations of treatment groups were prepared. 8-point conentration-reponse curves were made with the highest exposure at 100 uM, followed by half-log dilutions, all in 0.5% DMSO. Each test plate contained variouse controls, induction positive controls (1mM phenobarbital), cytotoxicity positive controls ([…] aflatoxin B1), vehicle controls (0.5% DMSO), and total lysis controls (0.5% DMSO). Cell morphology images were taken using an Essen IncuCyte FLR automated microscope, with six 96-well plates imaged in about 24 minutes. Images were captured and exported and JPEG files. Spent culture media was transfered to black-well plates for the LDH assay, and remaining media was sorted at -80 C for later use. Cells were treated with RLT buffer and frozen until shipped for gene expression analysis. Total RNA was isolated from the cell suspension in 75 uL of Buffer RLT (Qiagen, Germantown, MD 20874) by Quintiles/Expression Analysis (Durham, NC) using a custom isolation procedure. Total RNA from each plate well was transferred to a preamplification plate. Fluidigm's 96.96 Dynamic ArrayTM (Fluidigm, Amsterdam, the Netherlands) technology was used for gene expression analyses by quantitative reverse transcription polymerase chain reaction (qRT-PCR, performed by Quintiles/Expression Analysis, Durham, NC)89. Standard TaqManTM Assays (Applied Biosystems/ThermoFisher Scientific, Foster City, CA) were used to assess the expression of 93 genes selected based on their selectivity and sensitivity to important hepatic receptors known to be modulated by environmental chemicals; importance in human hepatocyte functionality; and hepatotoxicity. […]
Structure (SMILES),outcome,AC50
C[C@]12C[C@H](O)[C@H]3[C@@H](CCC4=CC(=O)CC[C@@]43C)[C@@H]1CC[C@@H]2C(=O)CO,inactive,
COC(=O)c1ccc(I)cc1S(=O)(=O)NC(=O)Nc1nc(C)nc(OC)n1,inactive,
CCN(Cc1c(F)cccc1Cl)c1c([N+](=O)[O-])cc(C(F)(F)F)cc1[N+](=O)[O-],inactive,
CC(=O)S[C@@H]1CC2=CC(=O)CC[C@]2(C)[C@H]2CC[C@@]3(C)[C@@H](CC[C@@]34CCC(=O)O4)[C@H]12,inactive,
C=CCOC(Cn1ccnc1)c1ccc(Cl)cc1Cl (stereo not given),,13.7 µM (active)
CC(=O)[C@H]1CC[C@H]2[C@@H]3CCC4=CC(=O)CC[C@]4(C)[C@H]3CC[C@]12C,inactive,
COCCO,inactive,
N[C@@H](Cc1cc(I)c(Oc2ccc(O)c(I)c2)c(I)c1)C(=O)O,,0.00787 µM (active)
O=C(c1ccccc1)C1CCCCC1,inactive,
CN(C)C(=O)Nc1ccc(Cl)c(Cl)c1,inactive,
Cc1nn(C)c(Oc2ccccc2)c1C=NOCc1ccc(C(=O)OC(C)(C)C)cc1,,11.2 µM (active)
CCCCOC(=O)C(C)Oc1ccc(Oc2ccc(C(F)(F)F)cn2)cc1 (stereo not given),inactive,
S=C(S)NCCNC(=S)S.[Mn+2].[S-]C([S-])=NCCN=C([S-])[S-].[Zn+2],,1.11 µM (active) and 1.17 µM (active) and 2.99 µM (active)
CCNc1nc(N)nc(Cl)n1,inactive,
CSC(=O)c1cccc2nnsc12,inactive,
CCOC(=O)c1ccc(O)cc1,inactive,
CCCOC(=O)c1ccc(C(=O)OCCC)nc1,inactive,
CCC(C)OC(=O)N1CCCCC1CCO (stereo not given),inactive,
O=C(Nc1ccc([N+](=O)[O-])cc1Cl)c1cc(Cl)ccc1O,inactive,
CCOC(=O)C(C)Oc1ccc(Oc2cnc3cc(Cl)ccc3n2)cc1 (stereo not given),inactive,

Structure (SMILES),outcome,AC50
C[C@]12CC[C@@H]3c4ccc(O)cc4C[C@@H](CCCCCCCCCS(=O)CCCC(F)(F)C(F)(F)F)[C@H]3[C@@H]1CC[C@@H]2O (stereo not given in full),inactive,
COc1c(Cl)ccc(Cl)c1C(=O)O,inactive,
CCOC(=O)NCCOc1ccc(Oc2ccccc2)cc1,,81.6 µM (active)
COC(=O)CSc1cc(N=c2sc(=O)n3n2CCCC3)c(F)cc1Cl,inactive,
CC(C)(C)[C@@H](O)[C@@H](Cc1ccc(Cl)cc1)n1cncn1,,16.5 µM (active)
COC(=O)c1ccccc1C(=O)O,inactive,
CCSC(=O)N(CC(C)C)CC(C)C,inactive,
S=C([S-])NCCNC(=S)[S-].[Mn+2],,3.29 µM (active)
C#C[C@]1(O)CC[C@H]2[C@@H]3CCC4=CC(=O)CC[C@@H]4[C@H]3CC[C@@]21CC,inactive,
OB(O)O,inactive,
CCCN(CCC)c1c([N+](=O)[O-])cc(C(F)(F)F)c(N)c1[N+](=O)[O-],inactive,
CCN(CC)C(=O)c1cccc(C)c1,inactive,
Oc1ccc(C(c2ccc(O)cc2)C(Cl)(Cl)Cl)cc1,,85 µM (active)
CCCCCCC(C)OC(=O)COc1nc(F)c(Cl)c(N)c1Cl (stereo not given),inactive,
N#CSCSc1nc2ccccc2s1,inactive,
CCOC(=O)C(C)Oc1ccc(Oc2nc3ccc(Cl)cc3o2)cc1 (stereo not given),inactive,
O=C(c1ccc(O)cc1O)c1ccc(O)cc1O,inactive,
CCCCOC(=O)[C@@H](C)Oc1ccc(Oc2ccc(C(F)(F)F)cn2)cc1,inactive,
O=C(O)C1(C(=O)Nc2ccc(Cl)cc2Cl)CC1,inactive,
CCCOC(=O)NCCCN(C)C,inactive,
